Consider 55 molecules from PubChem BioAssay AID1721 (National Center for Advancing Translational Sciences (NCATS), 2009).

Hit rate of the full screen: of about 290,000 compounds, about 1,100 (0.38%) were called active. Many of the other results were omitted from the sample, so actives are more common in it than they were. Values without a mark were called inactive. The call rests on the fitted dose curve; in most records, active means well fitted inhibition curve with a large enough effect; inconclusive means small, poorly fitted or top-dose-only effect, or another doubt; inactive means no such curve, though single readings can be large or run the other way.
On the % scale 0 is the no-effect control and ±100 the full control effect; potency means the concentration at half of the fitted maximal effect.

In the experiment the target is Pyruvate kinase (Leishmania mexicana) (UniProt Q27686). The experiment in a line: qHTS Assay for Inhibitors of Leishmania Mexicana Pyruvate Kinase (LmPK). Conditions: purified LmPK, Kinase-Glo ATP luminescence, 1 h; series mostly up to 57.5 µM; activity change, negative = inhibition: at the top concentration. The source says: NIH Chemical Genomics Center [NCGC] Malcolm Walkinshaw, Hugh Morgan, Linda Gilmore University of Edinburgh, UK MLPCN Grant: 1 R03 MH085697-01 NCGC Assay Overview: Pyruvate kinase (L. Mexicana) (LmPK) enzyme was supplied as a highly purified (>95% pure) sulphate-free preparation from University of Edinburgh, UK and assayed for its ability to generate ATP from ADP using phosphoenolpyruvate (PEP) as a substrate. ATP generation was detected in a coupled reaction by luciferase-mediated luminescence, an ATP-dependent process. […] The enzyme was assayed at an intermediate level of activity to screen for both inhibitors and activators.
Chain of Pyruvate kinase (Leishmania mexicana) (Q27686 whole entry, looked up): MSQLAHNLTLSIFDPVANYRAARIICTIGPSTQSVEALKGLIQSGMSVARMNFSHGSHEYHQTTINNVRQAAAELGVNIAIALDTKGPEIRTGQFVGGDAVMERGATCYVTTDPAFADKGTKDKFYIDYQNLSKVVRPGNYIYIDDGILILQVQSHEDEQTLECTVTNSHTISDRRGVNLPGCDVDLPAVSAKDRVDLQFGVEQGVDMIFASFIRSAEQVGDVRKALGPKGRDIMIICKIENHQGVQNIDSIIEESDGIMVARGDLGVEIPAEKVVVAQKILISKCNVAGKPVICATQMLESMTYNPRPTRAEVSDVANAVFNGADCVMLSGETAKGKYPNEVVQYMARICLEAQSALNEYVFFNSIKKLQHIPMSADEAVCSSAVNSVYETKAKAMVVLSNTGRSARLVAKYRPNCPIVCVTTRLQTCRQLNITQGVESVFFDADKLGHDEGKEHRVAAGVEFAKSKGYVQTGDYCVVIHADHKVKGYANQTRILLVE
NCGC Assay Protocol Summary: Three uL of enzyme mix (kept on ice) in assay buffer (50 mM Imidazole pH7.2, 50 mM KCl, 7 mM MgCl2, 0.01% Tween 20, 0.05% BSA) containing PEP (0.5 mM final concentration) and LmPK (0.1 nM final concentration) was dispensed into white solid bottom 1,536 well microtiter plates. 23 nL of compound were delivered by a pin tool and 1 uL of ADP mix in assay buffer (r.t; 0.1 mM final ADP concentration) was added. Plates were incubated at room temperature for 1 hour. Two uL of detection mix (Kinase-Glo, Promega; at 4 degree Celsius protected from light) was added and luminescence read by a ViewLux (Perkin Elmer) at 1 second exposure/plate. Data were normalized to the uninhibited and AC100 inhibition (no enzyme). To monitor activation, the first column contained a five-fold concentration of LmPK (0.5 nM).
For the molecule `COc1cc(C(=O)N/C(=C\c2cn(C)c3ccccc23)C(=O)N2CCOCC2)cc(OC)c1OC`, the “activity change, negative = inhibition” value was -3.61%. Turning to `Cc1ccc(N(C(=O)C(F)(F)F)C(C(=O)NC2CCCCC2)c2ccncc2)cc1C` (stereo not given), the “activity change, negative = inhibition” value was -2.72%. With `Cc1ccccc1Cn1c(=O)[nH]c2ccccc21`, the “activity change, negative = inhibition” value is 1.18%. Still for that read-out and setting: then `COc1cnc(-c2ccccn2)nc1Oc1ccc(C(C)(C)C)cc1`, with 1.88%; and `c1ccc(Cc2ccc(OCCn3ccnc3)cc2)cc1`, with -2.41%. The same measure, in the same setting: then `S=c1[nH]nc(-c2ccc(Cl)cc2)n1CC1CCCO1` (stereo not given), with -19.2%; and `COc1ccc(C(=O)NC2CC(C)(C)NC(C)(C)C2)cc1OC`, with 3.08%.

As for `Clc1ccc(-c2cc(-c3ccccn3)on2)c(Cl)c1`, the Potency was 15.8 µM (active).

For `O=C(NC1CCN(C(=S)Nc2ccc(Cl)cc2)CC1)C1CCCCC1`, the “activity change, negative = inhibition” value was -3.78%. Still for that read-out and setting: to `COc1ccc(NS(=O)(=O)c2ccc3oc(SCC(N)=O)nc3c2)cc1` belongs -3.65%; to `Cc1cc(C2=NNC(=Nc3ccc(S(=O)(=O)N4CCOCC4)cc3)SC2)c(C)n1CC1CCCO1` (stereo not given), -17.2%.

Take `O=c1c2ccccc2nc(-c2ccco2)n1-c1ccc(Br)cn1`: the “activity change, negative = inhibition” value is -1.19%. Still for that read-out and setting: to `O=C(Nc1cccc(S(=O)(=O)Nc2ccc(Cl)cc2)c1)c1ccc2c(c1)OCCO2` belongs 2.39%; to `N/C(=N\OC(=O)Cc1ccc([N+](=O)[O-])cc1)c1ccccn1`, -2.74%.

Turning to `O=C(NCc1ccccc1Cl)C1CCN(c2ncnc3c2nc2n3CCCCC2)CC1`, the “activity change, negative = inhibition” value was 3.48%. The same measure, in the same setting: then `Cc1ccc(S(=O)(=O)N/N=C(\c2ccccc2)C2CC2)cc1`, with -1.1%; and `COc1ccccc1-n1cn[nH]c1=S`, with -11.1%. Regarding `COC(=O)C(C)n1cnc2c(nnn2-c2ccc(F)cc2)c1=O` (stereo not given), the “activity change, negative = inhibition” value is -6.91%.

Turning to `Oc1ccc(N=Nc2nccs2)c(O)c1`, the Potency was 25.1 µM (active).

With `COc1ccc(C2=Nc3cc(C)ccc3OC2)cc1`, the Potency was 11.2 µM (active). `O=C(NC(=S)NC1CCS(=O)(=O)C1)c1cccc([N+](=O)[O-])c1` (stereo not given): the “activity change, negative = inhibition” value is -7.45%.

With `CCOc1cccc(/C=N/N2C(=O)CSC2=S)c1O`, the “activity change, negative = inhibition” value was -4.21%. Same read-out and setting: to `COc1nc(-c2ccc(Cl)cc2)ccc1-c1noc(-c2cccs2)n1` belongs 2.05%. On the same count and under the same terms, then `Cc1ccc(NS(=O)(=O)c2c(C)[nH]c(C)c2C(=O)N2CCCCC2)c(C)c1`, with 3.83%; and `Cc1nc2cc3c(cc2s1)OCO3`, with 4.7%.

Take `N=c1oc2ccccc2cc1C(=O)N/N=C/c1ccccc1`: the Potency is 8.91 µM (active). As for `COc1ccc(C(=O)/C=C/Nc2ccccn2)cc1`, the Potency is 12.6 µM (active). Turning to `O=C(NCc1ccccc1)C1CCN(C(=O)Cc2ccccc2)CC1`, the “activity change, negative = inhibition” value is -10.4%. The same measure, in the same setting: then `Clc1ccc(-c2ncc3ccccn23)c(Cl)c1`, with 13.2%; and `COc1ccc(Br)cc1C(=O)NC(=S)Nc1cc(-c2nc3ccccc3[nH]2)ccc1C`, with -0.276%; and `COc1ccc(CCN2CC(C(=O)NCCN3CCNC3=O)CCC2=O)cc1` (stereo not given), with -1.55%. Same read-out and setting: then `Cc1cc(CN(C)C(=O)c2cc(COc3ccc(C)c(C)c3)on2)n[nH]1`, with -9.74%; and `Cc1ccc(CN2CCN(c3ncccn3)CC2)c(C)c1`, with -4.47%; and `COc1cccc(CCNC(=O)c2cccc(NC(=O)C3=C(C)OCCS3)c2)c1`, with 0.922%. In the case of `COc1ccc(-n2c(-c3ccc(OC)c(OC)c3)n[nH]c2=S)cc1`, the Potency was 20 µM (active). `N=c1oc2ccccc2cc1C(=O)NCc1ccccc1`: the “activity change, negative = inhibition” value is -5.29%. Still for that read-out and setting: to `Cc1cc(C(=O)N/N=C/c2ccc(O)c([N+](=O)[O-])c2)c(C)n1-c1ccc(F)cc1` belongs -1.12%. Take `CC(=O)N(C1=C(Cl)C(=O)c2ccccc2C1=O)c1ccc(C(=O)O)cc1`: the Potency is 4.47 µM (active).

With `CC(=O)Oc1cccc(C(=O)Nc2ccccc2NC(=O)c2cccc(OC(C)=O)c2)c1`, the “activity change, negative = inhibition” value was -0.0951%. As for `O=C(CCc1ccccc1)Nc1ncc([N+](=O)[O-])s1`, the “activity change, negative = inhibition” value was 0.572%. In the case of `S=c1[nH]nc(-c2cc(-c3ccsc3)n[nH]2)n1-c1ccccc1`, the Potency is 10 µM (active). In the case of `O=C(NCCCNC(=O)c1ccccc1Cl)c1cnccn1`, the “activity change, negative = inhibition” value is 3.78%. The same measure, in the same setting: then `CCCCNC(=O)N(O)C1N(/N=C/c2ccccc2O)C(=S)SC1(C)C` (stereo not given), with -7.29%; and `c1ccc(-c2cc(-c3ccccc3)[nH]n2)cc1`, with 0.475%; and `OC(c1nc2ccccc2[nH]1)C(O)C(O)C(O)c1nc2ccccc2[nH]1` (stereo not given), with -3.27%.

On to `C[C@H]1Cc2c(-c3ccccc3)nc3c(c2CO1)CN(S(=O)(=O)c1ccc(Cl)c2nonc12)CC3`, for which the activity change, negative = inhibition was 1.27% [at 11.5 µM]. Still for that read-out and setting: then `CCOc1cccc(/C=C/c2ccc3ccccc3n2)c1OC(C)=O`, with -23%; and `COc1ccc(C(=O)C[n+]2ccc(C)cc2)cc1`, with -0.711%.

Take `O=C(CN1CCCCCC1)Nc1c(Cl)cc(Cl)cc1Cl`: the “activity change, negative = inhibition” value was -2.33%. Still for that read-out and setting: to `COc1cccc(C(=O)Nc2ccc(N3CCN(C(=O)c4ccco4)CC3)cc2)c1` belongs 2.21%; to `CCn1c(CNS(=O)(=O)c2ccc(Cl)cc2)n[nH]c1=S`, 4.89%. On the same count and under the same terms, to `O=C(Nc1nnc(C2CC2)s1)c1cc(Cl)sc1Cl` belongs -4.39%; to `O=C(O)CCN=C1CCc2ccccc2N1`, -0.35%.

On to `CC1CC(C)CN(c2ccc(S(=O)(=O)N3CCOCC3)cc2)C1` (stereo not given), for which the “activity change, negative = inhibition” value was -0.351%.

For the molecule `C=CCn1c(C)cc(C2=NNC(=NCC)SC2)c1C`, the Potency was 14.1 µM (active).
